Only some compounds are listed: those with a hit (about 2.3% of all), similar ones and a draw of the others.
12-LOX inh = inhibitors of human 12S-lipoxygenase ALOX12; P18054; purified 12hLO, xylenol orange hydroperoxide absorbance; Potency, µM (titrated, usually from 108 µM), for the others: at the highest dose activity change, negative = inhibition, most hits filed as inhibitors; actives 1.1% (n = 580,000); note: % is set by controls: 0 for no effect and ±100 for the full control effect
Target sequence (P18054 whole entry, looked up): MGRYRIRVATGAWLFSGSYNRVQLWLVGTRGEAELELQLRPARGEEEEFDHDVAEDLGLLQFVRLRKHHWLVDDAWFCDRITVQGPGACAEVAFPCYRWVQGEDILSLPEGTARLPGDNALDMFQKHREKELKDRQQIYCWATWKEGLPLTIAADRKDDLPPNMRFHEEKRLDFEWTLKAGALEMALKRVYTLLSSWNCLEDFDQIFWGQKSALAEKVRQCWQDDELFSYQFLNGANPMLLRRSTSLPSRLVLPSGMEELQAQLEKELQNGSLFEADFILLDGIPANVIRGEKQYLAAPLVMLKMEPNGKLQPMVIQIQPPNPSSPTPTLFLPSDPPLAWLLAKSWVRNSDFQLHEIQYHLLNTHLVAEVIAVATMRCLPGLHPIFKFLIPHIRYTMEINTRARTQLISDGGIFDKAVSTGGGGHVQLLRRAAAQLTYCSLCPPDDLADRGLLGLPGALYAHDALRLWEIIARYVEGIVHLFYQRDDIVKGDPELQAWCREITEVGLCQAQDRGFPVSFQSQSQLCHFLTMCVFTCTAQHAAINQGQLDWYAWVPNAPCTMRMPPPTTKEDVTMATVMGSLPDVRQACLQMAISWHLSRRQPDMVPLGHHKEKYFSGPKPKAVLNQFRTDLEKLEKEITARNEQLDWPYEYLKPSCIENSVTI
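Purified human 12hLO at 150 nM in 25 mM Hepes, 0.01% Triton X-100, pH 7.0, preincubated 15 min at room temperature with compound. Reaction started with 40 uM arachidonic acid, 30 min at room temperature. Hydroperoxide measured by Fe-xylenol orange, 573/405 nm absorbance ratio.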
GLP1R inv ag = GLP-1 receptor (human) inverse agonism | P43220 | HEK293 GLP-1R CRE-luciferase, luminescence, 24 h; GLP-1R form is constitutively active | Potency, µM (highest dose often 38.3 µM), inactives show top-dose activity change, negative = inhibition, most hits filed as inhibitors | actives 1.6% (n = 410,000); note: % is set by controls: 0 for no effect and ±100 for the full control effect; nearly all actives have a fitted effect of over 55% in size
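Readout was luciferase luminescence, measured 12 min after detection reagent at room temperature. Beforehand, GLP-1R reporter HEK293 cells had sat 12 h, then received compounds for 24 hr at 37 deg C.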
GLS inh = glutaminase GLS (human) inhibition; O94925; GLS enzymatic activity, qHTS titration; Potency, µM (series often up to 45.5 µM), for the others: at the top dose activity change, negative = inhibition, usual class: inhibitors; actives 0.21% (n = 410,000); note: % is set by controls: 0 for no effect and ±100 for the full control effect
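hKGA in 45 mM KH2PO4 pH 8.2, 0.02% Tween-20 with pin-transferred compounds; 1 mM L-glutamine (stock) plus glutamate oxidase/HRP/Amplex Red coupling added. Fluorescence read initially and after 30 min at RT.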
GRP78 ERSR act = ER stress response induction in glioma; Potency, µM, for the others: at the top dose activation, actives largely listed as activators; actives 0.02% (n = 420,000); AID 602332; U87-MG GRP78 promoter luciferase reporter, 16 h; note: series mostly up to about 76 µM; % of control where 0% means no effect; nearly all actives have a fitted effect of over 35% in size
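ERSR induction read as luciferase luminescence (Bright-Glo, 10 min at room temperature) in stably transfected human U87-MG glioma cells exposed to compounds for 16 h, using GRP78 as sensor.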
GLP-1R agonist = GLP-1 receptor (human) agonism. Potency, µM (series often up to 45.6 µM), inactives show at the highest dose activation, hits mostly activators. actives 0.007% (n = 380,000). HEK293 GLP-1R CRE-luciferase, luminescence, 4-6 h; cells express a hypersensitive GLP-1R form. P43220; note: % of control where 0% means no effect
PTHR1 ag = agonists of human PTHR1 parathyroid hormone receptor. Q03431. HEK293 GP2 PTHR1 cells, GloSensor cAMP luminescence, 1 h. Potency, µM (highest dose often 115 µM), for the others: at the top dose activation, most hits filed as activators. actives 0.075% (n = 410,000). AID 743266; note: nearly all actives have a fitted effect of over 55% in size
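HEK-293-derived GP2 cells expressing PTHR1 and a GloSensor cAMP reporter, 3,000/well, plated overnight, given luciferin plus IBMX (each 0.5 mM as added) for 1 h at 37 °C, then compound for 1 h at 37 °C. Luminescence was read after 15 min at room temperature.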
Active calls of the source: *; [ ] = another dose, or the depositor's remark. Calls come from the whole dose curve; as a rule, active = well fitted curve in the direction sought with a large enough effect; inconclusive = small, poorly fitted or top-dose-only effect, or another doubt; inactive = no such curve, though single readings can be large; an effect the other way counts as inactive or inconclusive. Potency is the fitted concentration of half-maximal effect.

For COc1ccc2cc(C(=O)N3CCN(Cc4ccccc4)CC3)c(C)nc2c1 the results were 12-LOX inh 20%.
CC(C)NC(=O)CSc1cc(C(=O)NC2CC2)c2ccccc2n1 was read as 12-LOX inh -8%.
For Cc1ccc(NC(=O)Nc2ccc3nc(NS(=O)(=O)c4ccccc4)sc3c2)cc1 the results were 12-LOX inh -4%.
For CCOc1ccc(C(C)=O)cc1CN(C)CC(=O)Nc1ccc(Cl)c(Cl)c1 the results were 12-LOX inh -7%.
Screening CC1CCN(C(=S)NC(=O)c2ccccc2)CC1 returned 12-LOX inh 0%, GLP1R inv ag inconclusive, GLS inh 21%, GRP78 ERSR act -1%, GLP-1R agonist -7% and PTHR1 ag inactive.
For CC(C)NC(=S)N/N=C/c1ccc(C(C)(C)C)cc1 the results were 12-LOX inh 32µM*, GLP1R inv ag inconclusive, GLS inh -6%, GRP78 ERSR act 2%, GLP-1R agonist 0% and PTHR1 ag -35%.
`O=C(CNc1ccccc1OC(F)F)N1CCNC1=O` gave 12-LOX inh -8%.
Cc1ccc(CC(=O)N2CCN(c3cccc(C(F)(F)F)c3)CC2)cc1 was read as 12-LOX inh -10%, GLP1R inv ag 8.9µM*, GLS inh -1%, GRP78 ERSR act -6%, GLP-1R agonist 0% and PTHR1 ag -36%[57.5 µM].
`NC(=S)c1ncc(C(F)(F)F)cc1Cl` gave 12-LOX inh 34%, GLP1R inv ag -10%, GLS inh 0%, GRP78 ERSR act -3%, GLP-1R agonist -1% and PTHR1 ag inactive.
`CC(C)CC1NC(=O)N(CC(=O)Nc2ccc(OC(F)F)cc2)C1=O` (configuration not stated) gave 12-LOX inh -4%, GLP1R inv ag -17%, GLS inh 1%, GRP78 ERSR act -3%, GLP-1R agonist 1% and PTHR1 ag 0%.
Screening COc1ccccc1NC(=O)CSc1nnc(C2CCCCC2)n1C returned 12-LOX inh 0%, GLP1R inv ag -21%, GLS inh -4%, GRP78 ERSR act -4%, GLP-1R agonist 11% and PTHR1 ag inactive.
`S=c1[nH]nc(-c2ccccn2)n1/N=C/c1cccc2ccccc12` gave 12-LOX inh 5.6µM*, GLP1R inv ag 41%, GLS inh inconclusive, GRP78 ERSR act -2%, GLP-1R agonist -2% and PTHR1 ag -21%.
For COc1cc(CN2CCC(C(=O)N3CCN(c4ccccc4F)CC3)CC2)cc(OC)c1O the results were 12-LOX inh 2.5µM*, GLP1R inv ag -1%, GLS inh inconclusive, GRP78 ERSR act 1%, GLP-1R agonist 2% and PTHR1 ag 10%[57.5 µM].
`Cc1ccc(NS(=O)(=O)c2cc(C(=O)O)cc3c2CCC3)c(F)c1` gave 12-LOX inh -4%.
Screening Cn1c(=O)n(CCc2ccccc2)c(=O)c2c1nc1n2CCCN1CCc1ccccc1 returned 12-LOX inh 0%, GLP1R inv ag 2.2µM*, GLS inh 4%, GRP78 ERSR act -9%, GLP-1R agonist -43% and PTHR1 ag -24%.
Screening O=C(CN1c2ccccc2Sc2ccccc21)NNC(=S)Nc1ccc(Cl)cc1 returned 12-LOX inh 14µM*, GLP1R inv ag -30%, GLS inh 16µM*, GRP78 ERSR act -3%, GLP-1R agonist -3% and PTHR1 ag -25%.
For CC(N(C)CC(=O)NC(C)(C#N)C(C)C)C(C)(C)C (configuration not stated) the results were 12-LOX inh -23%.
Screening CCOc1cc(NC(=S)NCC2CCCO2)c(OCC)cc1NC(=O)c1ccccc1F (configuration not stated) returned 12-LOX inh 40µM*, GLP1R inv ag inconclusive, GLS inh -27%, GRP78 ERSR act 3%, GLP-1R agonist 17% and PTHR1 ag -7%.
For COc1ccc(N=C2S/C(=C\c3ccc(OCC(=O)O)cc3)C(=O)N2CCc2c[nH]c3ccccc23)cc1 the results were 12-LOX inh inconclusive, GLP1R inv ag 3%, GLS inh 10µM*, GRP78 ERSR act -1%, GLP-1R agonist -6% and PTHR1 ag -18%.
`COC(=O)[C@]1(Cc2ccccc2)N[C@H](c2ccc(-c3cccc(Cl)c3)c(OC)c2)[C@@H]2C(=O)N(C)C(=O)[C@@H]21` gave 12-LOX inh 40µM*, GLP1R inv ag 3.2µM*, GLS inh -16%, GRP78 ERSR act -5%, GLP-1R agonist 4% and PTHR1 ag inactive.
CC(C)(C)c1cc(C(=O)NNc2ccc(OC(F)(F)F)cc2)n(Cc2ccccc2)n1 was read as 12-LOX inh inconclusive, GLP1R inv ag 2.2µM*, GLS inh 0%, GRP78 ERSR act 0%, GLP-1R agonist 4% and PTHR1 ag -15%.
`CCOC(=O)C1=C(c2ccccc2)NC(=S)NC1c1cccc([N+](=O)[O-])c1` (configuration not stated) gave 12-LOX inh -15%, GLP1R inv ag -4%, GLS inh 18%, GRP78 ERSR act -1%, GLP-1R agonist 1% and PTHR1 ag -12%.
CN1C(=O)[C@H]2[C@@H](c3ccc(C(F)(F)F)cc3)N[C@]3(CCCN(Cc4ccc(Cl)cc4)C3=O)[C@H]2C1=O was read as 12-LOX inh -22%, GLP1R inv ag 11µM*, GLS inh -6%, GRP78 ERSR act 1%, GLP-1R agonist 0% and PTHR1 ag -22%.
`O=C(NC1CCCCC1)c1ccc2c(c1)OCO2` gave 12-LOX inh -1%, GLP1R inv ag 11%, GLS inh inconclusive, GRP78 ERSR act 2%, GLP-1R agonist 9% and PTHR1 ag inactive.
Oc1ccccc1/C=N/NC(=S)NC1CC2C=CC1C2 (configuration not stated) was read as 12-LOX inh inconclusive, GLP1R inv ag 7.9µM*, GLS inh 0%, GRP78 ERSR act 6%, GLP-1R agonist inconclusive and PTHR1 ag -11%.
`CCNC(=O)N1CCN(CCCC(c2ccc(F)cc2)c2ccc(F)cc2)CC1` gave 12-LOX inh 35µM*, GLP1R inv ag inconclusive, GLS inh 10%, GRP78 ERSR act -5%, GLP-1R agonist 0% and PTHR1 ag -31%.
For Cc1ccccc1Nc1c(-c2cccnc2)nc2cccc(C)n12 the results were 12-LOX inh inconclusive, GLP1R inv ag -26%, GLS inh -8%, GRP78 ERSR act 3%, GLP-1R agonist 2% and PTHR1 ag -77%.
COc1ccc(N(C(=O)c2ccco2)S(=O)(=O)c2ccc(F)cc2)cc1 was read as 12-LOX inh -17%, GLP1R inv ag inconclusive, GLS inh 13%, GRP78 ERSR act -2%, GLP-1R agonist -5% and PTHR1 ag inactive.

Compound activity: PubChem BioAssay, National Center for Advancing Translational Sciences (NCATS)
